High-throughput results from PubChem BioAssay.
CYP2C19 activ: activators of human cytochrome P450 2C19; P33261; recombinant CYP2C19, luciferin-H EGE luminescence; hits give high values; 0 = fully inhibited enzyme, 1 = untreated enzyme; activation factor at 5 µM; 96,000 tested, under 10 active; AID 1025;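 active = activation factor of at least 2 at 5 µM in the primary screen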;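 note: 0 = wells with 2.5 mM tranylcypromine and 1 = vehicle-only wells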
Target sequence (P33261 whole entry, looked up): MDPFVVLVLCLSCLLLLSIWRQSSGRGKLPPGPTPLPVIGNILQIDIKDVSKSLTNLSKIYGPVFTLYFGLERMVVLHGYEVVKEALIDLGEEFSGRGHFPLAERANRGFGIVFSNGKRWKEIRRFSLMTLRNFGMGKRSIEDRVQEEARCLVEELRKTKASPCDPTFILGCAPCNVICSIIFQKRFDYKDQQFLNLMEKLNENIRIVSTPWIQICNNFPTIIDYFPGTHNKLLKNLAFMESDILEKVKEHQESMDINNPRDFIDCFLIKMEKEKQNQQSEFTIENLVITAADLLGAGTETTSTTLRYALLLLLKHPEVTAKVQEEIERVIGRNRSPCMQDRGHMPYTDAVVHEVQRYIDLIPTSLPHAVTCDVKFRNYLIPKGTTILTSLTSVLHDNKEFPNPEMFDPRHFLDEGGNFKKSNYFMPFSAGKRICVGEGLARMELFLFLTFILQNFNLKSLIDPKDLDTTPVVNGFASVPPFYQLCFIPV
CYP2C19 inhib: blocks human cytochrome P450 2C19. P33261. CYP2C19 Supersomes, luciferin-H EGE luminescence, 30 min. inhibition, % at 5 µM. hit rate 21% among 96,000. AID 778;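 active = CYP2C19 inhibition above a set limit at 5 µM in the primary screen, cut at about 50% in these data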;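 note: plate controls were negative control wells for no effect and 2.5 mM tranylcypromine positive control for full effect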
EphB4 antag: EphB4-ephrin-B2 interaction antagonism. inhibition, % at 7 µM. EphB4 LBD / TNYL-RAW-Alexa532 peptide, fluorescence polarization. hit rate 0.15% among 97,000. P54760;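 active = inhibition above the screen-wide mean inhibition plus 3 SD, cut at about 15% in these data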;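 note: 0% = DMSO wells and 100% = excess unlabeled TNYL-RAW peptide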
CYP2C9 inh: human CYP2C9 inhibition; P11712; CYP2C9 Supersomes, luciferin-H conversion, luminescence; inhibition, % at 5 µM; hit rate 20% among 96,000; AID 777;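 active = blocking of liver enzyme CYP2C9 beyond about 50% at 5 µM, limit read from the data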
CYP2C9 act: CYP2C9 (human) activation; activation factor at 5 µM; AID 1024; hit rate 1.4% among 96,000; recombinant CYP2C9, luciferin-H conversion, luminescence; hits give high values; factor 1 = untreated enzyme, 0 = blocked;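 active = activation factor of 2 or more for CYP2C9 at a 5 µM dose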;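 note: 0 = sulfaphenazole-blocked wells and 1 = vehicle-only wells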
Starred values were filed as active, the others as inactive; x = not tested or not shown. The list is not random: actives were taken first. Their share in the collection is about 27%.

SMILES	CYP2C19 activ	CYP2C19 inhib	EphB4 antag	CYP2C9 inh	CYP2C9 act
COc1cc(OC)c(C2=NOC(C(=O)NCCc3ccccc3)C2)cc1Cl (stereo not given)	0.4	62*	-7	-28	1.3
Cc1ccccc1CSCC(=O)N/N=C/c1cccs1	0.4	61*	4	32	0.7
CCOc1ccccc1NC(=O)CSc1nc(N)c(C#N)cc1C#N	1	-1	-1	24	0.8
Cc1ccc2nc(CSc3nnc(-c4ccco4)n3-c3ccccc3)cc(=O)n2c1	x	x	-1	x	x
CCCCS(=O)CC(O)COCC (stereo not given)	1.1	-14	5	-6	1.1
CCCn1c(Nc2ccc(Cl)cc2)nc2ccccc21	1	-5	-2	2	1
COc1ccc(C2CC(=O)C(C=NCCCN3CCOCC3)=C(O)C2)cc1 (stereo not given)	1.1	-8	-6	-1	1
Nc1ccccc1SCC(=O)N1CCc2ccccc21	0.2	76*	3	33	0.7
COc1cc(C2c3c(oc4ccccc4c3=O)C(=O)N2Cc2ccncc2)ccc1O (stereo not given)	0.5	47	-2	73*	0.3
C=C(C)CN(CC)C(=O)CSc1nc2ncc(Cl)cc2[nH]1	0.1	92*	0	39	0.6
C(=N\N1CCN(C2c3ccccc3-c3ccccc32)CC1)/c1cccs1	0.8	24	-1	82*	0.2
COCCCn1c(SCC(=O)NC2CCCC2)nnc1-c1ccco1	1.1	-13	11	-28	1.3
O=C(/C=C/c1ccco1)NC(=S)Nc1cccc(-c2nc3ccccc3o2)c1	0.9	13	0	39	0.6
COC(=O)c1nc2n(n1)C(c1cc(OC)ccc1OC)C(C(=O)OC1CCCCC1)=C(C)N2 (stereo not given)	0.5	47	-3	68*	0.3
O=C(c1ccc(S(=O)(=O)N2CCOCC2)cc1)N1CCN(c2cccc(Cl)c2)CC1	0.7	27	-4	-8	1.1
C=CCn1cc(C(=O)NCCOC)c(=O)c2cc(S(=O)(=O)N(CC)CC)ccc21	1	1	-5	75*	0.3
CCCn1c(NCc2cccs2)nc2ccccc21	0.9	7	6	-6	1.1
CCOc1ccc(C(=O)c2cccs2)cc1	0.3	73*	x	47	0.5
CC(C)(C)C(=O)OCCn1c(=O)c2cc3c(=O)n(CCOC(=O)C(C)(C)C)c(=O)c3cc2c1=O	1.1	-9	-2	6	0.9
C=CCn1c(SCc2c(C)noc2C)nc2sc3c(c2c1=O)CCCCC3	0.4	56*	-8	95*	0
C=CCS(=O)(=O)c1nc2ccccc2s1	1	-1	4	-29	1.3
CC#CCN(CC#CC)S(=O)(=O)c1ccc(-n2cnnn2)c(OC)c1	0.2	84*	7	13	0.9
O=C(c1ccc(COc2ccc(Cl)cc2)o1)N1CCN(Cc2ccc3c(c2)OCO3)CC1	0.8	16	-6	62*	0.4
COc1nc(N)c(S(=O)(=O)c2ccccc2)cc1C#N	0.6	39	-1	-143	2.4*
O=C(OCn1ncc(Cl)c(Cl)c1=O)c1ccc(C(F)(F)F)cc1	0.2	83*	4	22	0.8
SMILES	CYP2C19 activ	CYP2C19 inhib	EphB4 antag	CYP2C9 inh	CYP2C9 act
COc1cccc(NC(=O)CSc2nnc(COc3ccc4c(c3)CCCC4)o2)c1	0.9	8	-5	18	0.8
COc1cc(OC)c(C(=O)Nc2cccc(C(C)=O)c2)cc1OC	0.7	33	6	59*	0.4
CCOC(=O)c1sc(NCc2ccco2)c(-c2nc3ccccc3s2)c1N	1.1	-6	x	36	0.6
O=S(=O)(Cc1cccc(F)c1)c1c[nH]c2ccccc12	0	100*	-3	81*	0.2
c1csc(CNc2ncnc3sccc23)c1	x	x	-8	x	x
CCOC(=O)/C(=N/Nc1ccc(C)cc1)S(=O)(=O)c1ccc(Cl)cc1	0.3	69*	4	90*	0.1
Cc1ccccc1NS(=O)(=O)c1cc(C(=O)NCCSC2CCCCC2)ccc1C	0.6	42	1	63*	0.4
CC1=CC2=NCC(O)CN2C=C1 (stereo not given)	1.1	-11	-1	16	0.8
CN(C)S(=O)(=O)c1cccc2nsnc12	0.8	16	-7	12	0.9
Cc1ccc(Oc2ncc(CN3CCOCC3)s2)cc1	0.2	79*	-2	21	0.8
c1cncc(CNc2c3c(nc4nnnn24)CCCC3)c1	0.3	68*	x	19	0.8
COC(=O)C(CCSC)NC(=O)CNC(=O)C1CCCCC1 (stereo not given)	1	-3	x	-8	1.1
Cc1nn(Cc2ccccc2Cl)c(C)c1N	0.3	75*	0	8	0.9
CCC(C)(C(=O)NC1CCCCC1)N(C(=O)C1CCC(=O)N1)c1ccc(C)cc1 (stereo not given)	1.1	-15	x	-20	1.2
O=C(NCc1cccs1)c1ccc2c(c1)OCCO2	1	4	2	6	0.9
CC(C)C(=O)Nc1ccc(Sc2ccc(F)cc2)cc1	0.6	38	1	24	0.8
O=C(CSc1ncn[nH]1)Nc1ccccc1C(=O)O	1	-5	-6	1	1
CC(=O)Nc1sc(C)c(C)c1CN1CCN(S(=O)(=O)c2ccccc2)CC1	0.9	9	x	6	0.9
COc1ccccc1C1C=C(c2ccccc2)Nc2nnnn21 (stereo not given)	x	x	-7	x	x
CN(C)/C=N/C(=S)Nc1ccc(F)cc1	1.1	-7	-1	-14	1.1
CCc1c(C)[nH]c2c(C)cccc2c1=O	1	0	-4	3	1
Cn1ccnc1SCC(=O)Nc1ccccc1	x	x	-7	x	x
CC(=O)c1cccc(NC(=O)COc2ccccc2)c1	0.3	74*	1	57*	0.4
S=C1N(c2ccccc2)C(c2ccc(Cl)cc2)N2CCCN12 (stereo not given)	0.4	63*	-6	44	0.6
O=C1CC(c2ccc(F)cc2)Sc2ccccc2N1 (stereo not given)	x	x	4	x	x
O=C1CC(N2CCC(c3nc4ccccc4s3)CC2)C(=O)N1 (stereo not given)	1.1	-14	-5	-16	1.2
Clc1ccccc1COc1ccccc1-c1nnco1	0.7	27	-1	50*	0.5
COc1ccc(C(=O)NCC(C)CN(C)C)cc1 (stereo not given)	1.2	-17	-2	-23	1.2
Cn1c(=O)oc2cc(S(=O)(=O)Nc3ccc4c(c3)OCO4)ccc21	0.2	80*	5	53*	0.5
